The values below come from PubChem BioAssay.

The subject of the first test is Fibrinogen (Alexa647-labelled). Description: Alexa647-fibrinogen binding to printed small molecules – biochemical, small-molecule microarray, 635/667 nm fluorescence, artefact control for SMM control-protein annotation, profiling panel (AID 1131).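 Further: z-score merges 667 nm fluorescence with per-spot signal-to-noise over triplicate slides.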 To be noted: fibrinogen-A647 binding fluorescence, higher = more signal.
The compound `COC(=O)[C@@]1(Cc2ccc(OC)cc2)[C@H]2c3cc(C(=O)N4CCCC4)n(Cc4ccc(C)c(F)c4F)c3C[C@H]2CN1C(=O)c1ccccc1` yielded a composite z-score of 0.97. Consider `C=CCOC(=O)[C@H]1[C@@H]2C(=O)O[C@@H](c3ccccc3)[C@@H](c3ccccc3)N2[C@@H](c2ccc(OCCOC(=O)[C@H]3C[C@H]4C(=O)N[C@@H](CCCCNC(C)=O)C(=O)N4[C@H]3c3cccc(OCCO)c3)cc2)[C@]12C(=O)Nc1ccccc12`, for which the composite z-score is 0.525. Compound `CC(C)c1ccc(NN2C(C(O)c3ccc(B(O)O)cc3)C=CC3C(=O)N(c4ccccc4)C(=O)C32)cc1` (stereo not drawn) yielded a composite z-score of 0.952. As for `CCCC=C(CCC)[C@@H](NC(=O)c1cccs1)c1ccc(C(F)(F)F)cc1`, the composite z-score stood at 0.936. Regarding `COc1ccc(C#Cc2ccc3c(c2)[C@]2(C(=O)N3)[C@H](C(=O)Nc3nc4ccccc4s3)[C@H]3C(=O)O[C@H](c4ccccc4)[C@H](c4ccccc4)N3[C@@H]2c2ccc(O)cc2)cc1`, the composite z-score is 0.997. `CCCCCCc1nc(-c2cc(C)c(OC)c(C)c2)cc2c1[Si](C(C)C)(C(C)C)OC2` showed a composite z-score of -0.419. Take `COCCOC(=O)N1C(=O)[C@@]2(c3cc(C#Cc4ccc(OC)cc4)ccc31)[C@H](c1ccccc1OCCO)N1[C@H](c3ccccc3)[C@H](c3ccccc3)OC(=O)[C@H]1[C@@H]2C(=O)NC[C@H](O)c1ccccc1`: the composite z-score came to 0.782.

The compound `COC(=O)C(CC#Cc1ccc2c(c1)[C@]1(C(=O)N2)[C@H](c2ccc(OCCO)cc2)N2[C@H](c3ccccc3)[C@H](c3ccccc3)OC(=O)[C@H]2[C@@H]1C(=O)N1CCc2cc(OC)c(OC)cc2C1)C(=O)OC` registered a composite z-score of 1. The compound `COCCOC(=O)N1C(=O)[C@@]2(c3cc(C#CCC(C(=O)OC)C(=O)OC)ccc31)[C@H](c1ccccc1OCCO)N1[C@H](c3ccccc3)[C@H](c3ccccc3)OC(=O)[C@H]1[C@@H]2C(=O)N1CCN(c2ncccn2)CC1` showed a composite z-score of 0.696. Still for that read-out and setting: with `O=C(c1ccccc1)N1C(=O)[C@]2(COC(c3ccc(OCCCO)cc3)=N2)Cc2ccccc21` the figure was 0.988. In turn, `COc1ccc([Si](C)(C)[C@@H]2[C@@H](CCO)O[C@]3(C(=O)N(Cc4ccc(N(C=O)c5ccccc5)cc4)c4ccccc43)[C@H]2C)cc1` yielded a composite z-score of 0.845.

`O=C1c2ccccc2[C@](Cc2ccccc2I)(C(=O)NCC(F)(F)F)[C@H](c2ccc(CO)cc2)N1Cc1ccccc1Cl`: the composite z-score was determined as 0.722. As to `COCCOC(=O)N1C(=O)[C@@]2(c3cc(C#CCCO)ccc31)[C@H](C(N)=O)[C@H]1C(=O)O[C@H](c3ccccc3)[C@H](c3ccccc3)N1[C@@H]2c1ccc(O)cc1`, the composite z-score was 0.141. Consider `C=C(CCCC)/C(=C/C[C@@H](OC(=O)c1ccncc1)c1ccc(OCCO)cc1)c1cc(C(=O)OC)ccc1OC`, for which the composite z-score is -0.117. On the same count and under the same terms, with `C=CCN1C(=O)[C@]2(O[C@H](CCn3cc([C@H](O)c4ccccc4)nn3)[C@@H]([Si](C)(C)c3ccc(OC)cc3)[C@@H]2C)c2ccccc21` the figure was -1.07; with `[N-]=[N+]=NCc1ccccc1[C@@H]1OC(c2ccc(OCCCO)cc2)=N[C@]1(Cc1ccccc1)C(=O)NCC(O)CO` (stereo partly drawn), 0.958. For `COc1cc2c(cc1OC)CN(C(=O)[C@H]1[C@@H]3C(=O)O[C@@H](c4ccccc4)[C@@H](c4ccccc4)N3[C@@H](c3ccc(O)cc3)[C@]13C(=O)Nc1ccc(C#CCCO)cc13)CC2`, the composite z-score is 0.807. Compound `C=CCNC(=O)[C@@H]1[C@H]2C(=O)O[C@H](c3ccccc3)[C@H](c3ccccc3)N2[C@H](c2ccccc2OCCO)[C@@]12C(=O)N(C(=O)OCCOC)c1ccccc12` yielded a composite z-score of 0.979. On the same count and under the same terms, with `CC1(C)[C@@H]2CC(C(O)C3C=CC4C(=O)N(c5ccccc5)C(=O)C4N3Nc3ccc([N+](=O)[O-])cc3)=C[C@H]1C2` (stereo partly drawn) the figure was 1.04; with `C=CCNC(=O)[C@H]1[C@@H]2C(=O)O[C@@H](c3ccccc3)[C@@H](c3ccccc3)N2[C@@H](c2ccccc2OCCO)[C@]12C(=O)Nc1ccc(C#CCC(C(=O)OC)C(=O)OC)cc12`, 0.931; with `O=C1C2C=CC(C(O)c3cc(C(F)(F)F)cc(C(F)(F)F)c3)N(n3cnnc3)C2C(=O)N1Cc1ccccc1` (stereo not drawn), 0.889. Compound `COc1cc(NN2C(C(O)c3ccco3)C=CC3C(=O)N(c4ccccc4)C(=O)C32)cc(OC)c1OC` (stereo not drawn) gave a composite z-score of -0.0129. In turn, `CN(C)CCCCCCNC(=O)[C@@H]1C[C@@H]2C(=O)N[C@@H](Cc3ccccc3)C(=O)N2[C@@H]1c1ccc(O)cc1` had a composite z-score of 0.493.

Regarding `CC(C)NC(=O)[C@@]1(c2ccc([N+](=O)[O-])cc2)CC(=O)N(C2CCCCC2)[C@@H]1c1ccc(CO)cc1I`, the composite z-score was -0.517. `C=CC[C@]1(C(=O)NCc2ccccc2)N=C(c2ccc(OCCCO)cc2)O[C@H]1c1ccccc1N=[N+]=[N-]` displayed a composite z-score of 0.971.

The target in another test is Follistatin (Homo sapiens) (UniProt P19883). The test is described as follows: FST protein binding to printed compounds – biochemical, small-molecule microarray, 635/667 nm fluorescence, primary screen (AID 1132). To be noted: 635 nm fluorescence, higher = more signal.
Follistatin (Homo sapiens), sequence (P19883 whole entry, looked up): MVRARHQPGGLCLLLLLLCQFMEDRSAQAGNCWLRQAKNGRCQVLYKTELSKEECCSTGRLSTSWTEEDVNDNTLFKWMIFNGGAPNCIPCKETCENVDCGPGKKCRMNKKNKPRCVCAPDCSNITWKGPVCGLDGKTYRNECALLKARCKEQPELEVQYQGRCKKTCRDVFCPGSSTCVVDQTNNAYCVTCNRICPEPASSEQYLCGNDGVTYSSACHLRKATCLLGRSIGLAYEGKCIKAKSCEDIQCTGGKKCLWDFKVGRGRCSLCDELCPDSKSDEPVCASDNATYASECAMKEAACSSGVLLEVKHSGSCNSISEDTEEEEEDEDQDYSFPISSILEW
For `COc1ccc([C@H]2OC[C@@H]3C[C@@H](Cc4ccccc4)C(=O)N32)cc1`, the composite z-score was found to be 0.62. With `COCCCNC(=O)[C@@H]1c2ccccc2C(=O)N(Cc2ccccc2Cl)[C@H]1c1ccc(CO)cc1`, the composite z-score came out at 1.33. The same measure, in the same setting: with `O=C1C2C=CC(C(O)c3cccc4ccccc34)N(Nc3ccccc3F)C2C(=O)N1c1ccccc1` (stereo not drawn) the figure was 0.829; with `COC(=O)[C@@]1(CCS(=O)(=O)c2ccccc2)N=C(c2ccc(OCCCO)cc2)O[C@H]1c1ccccc1CN=[N+]=[N-]`, 1.31.

The compound `C=C[C@H](OC)[C@@H](OC(=O)Nc1ccc(OC)cc1)c1ccc(O)c(F)c1` registered a composite z-score of -1.07. Same read-out and setting: with `C=CCC(OC(C)=O)[C@@H]1[C@@H](N(Cc2ccc(-c3ccccc3)cc2)C(=O)c2cccc3ccccc23)c2cc(OCCCO)ccc2N1C(=O)c1ccc(-c2ccccc2)cc1` (stereo partly drawn) the figure was 0.435; with `C=CCOC(=O)[C@H]1[C@@H]2C(=O)O[C@@H](c3ccccc3)[C@@H](c3ccccc3)N2[C@@H](c2ccc(OCCOC(=O)[C@H]3C[C@H]4C(=O)N[C@@H](CCCC[N+](C)(C)C)C(=O)N4[C@H]3c3ccc(O)cc3)cc2)[C@]12C(=O)Nc1ccc(I)cc12`, 1.38.

Turning to `COC(=O)[C@@]1(Cc2ccc(OC)cc2)[C@@H]2C(=CC(=O)[C@H]2CC(=O)C(=O)N2CCCC2)CN1C(=O)c1ccccc1`, the composite z-score is -0.0125. For `C[C@H]1NC(=O)[C@@]23C(=O)N[C@@H](Cc4ccccc4)C2[C@H](C)[C@@]2(C)O[C@H]2C3/C=C/C/C=C\CNC(=O)[C@@H]2CCCN2C1=O` (stereo partly drawn), the composite z-score worked out at 1.05.

`O=C(OCc1ccccc1)C1=CCC2c3[nH]c4ccccc4c3C(=O)C1N2S(=O)(=O)c1ccccc1[N+](=O)[O-]` (stereo not drawn) had a composite z-score of 1.11. `COC(=O)[C@@]1(Cc2ccc(OC)cc2)[C@H]2c3cc(C(=O)N4CCCC4)n(Cc4ccc(C)c(F)c4F)c3C[C@H]2CN1C(=O)c1ccccc1` registered a composite z-score of 0.884. Compound `C=CCOC(=O)[C@H]1[C@@H]2C(=O)O[C@@H](c3ccccc3)[C@@H](c3ccccc3)N2[C@@H](c2ccc(OCCOC(=O)[C@H]3C[C@H]4C(=O)N[C@@H](CCCCNC(C)=O)C(=O)N4[C@H]3c3cccc(OCCO)c3)cc2)[C@]12C(=O)Nc1ccccc12` came in with a composite z-score of 1.31. For the compound `CC(C)c1ccc(NN2C(C(O)c3ccc(B(O)O)cc3)C=CC3C(=O)N(c4ccccc4)C(=O)C32)cc1` (stereo not drawn), the composite z-score amounted to 1.32. As to `CCCC=C(CCC)[C@@H](NC(=O)c1cccs1)c1ccc(C(F)(F)F)cc1`, the composite z-score was 0.572.

On to `COc1ccc(C#Cc2ccc3c(c2)[C@]2(C(=O)N3)[C@H](C(=O)Nc3nc4ccccc4s3)[C@H]3C(=O)O[C@H](c4ccccc4)[C@H](c4ccccc4)N3[C@@H]2c2ccc(O)cc2)cc1`, for which the composite z-score amounted to 1.38. In turn, `CCCCCCc1nc(-c2cc(C)c(OC)c(C)c2)cc2c1[Si](C(C)C)(C(C)C)OC2` displayed a composite z-score of 0.578. The compound `COCCOC(=O)N1C(=O)[C@@]2(c3cc(C#Cc4ccc(OC)cc4)ccc31)[C@H](c1ccccc1OCCO)N1[C@H](c3ccccc3)[C@H](c3ccccc3)OC(=O)[C@H]1[C@@H]2C(=O)NC[C@H](O)c1ccccc1` yielded a composite z-score of 1.33.

As to `COC(=O)C(CC#Cc1ccc2c(c1)[C@]1(C(=O)N2)[C@H](c2ccc(OCCO)cc2)N2[C@H](c3ccccc3)[C@H](c3ccccc3)OC(=O)[C@H]2[C@@H]1C(=O)N1CCc2cc(OC)c(OC)cc2C1)C(=O)OC`, the composite z-score is 1.41. Compound `COCCOC(=O)N1C(=O)[C@@]2(c3cc(C#CCC(C(=O)OC)C(=O)OC)ccc31)[C@H](c1ccccc1OCCO)N1[C@H](c3ccccc3)[C@H](c3ccccc3)OC(=O)[C@H]1[C@@H]2C(=O)N1CCN(c2ncccn2)CC1` displayed a composite z-score of 1.38. `O=C(c1ccccc1)N1C(=O)[C@]2(COC(c3ccc(OCCCO)cc3)=N2)Cc2ccccc21`: the composite z-score was 1.4. In turn, `COc1ccc([Si](C)(C)[C@@H]2[C@@H](CCO)O[C@]3(C(=O)N(Cc4ccc(N(C=O)c5ccccc5)cc4)c4ccccc43)[C@H]2C)cc1` registered a composite z-score of 0.735. In turn, `O=C1c2ccccc2[C@](Cc2ccccc2I)(C(=O)NCC(F)(F)F)[C@H](c2ccc(CO)cc2)N1Cc1ccccc1Cl` came in with a composite z-score of 1.1.

As for `COCCOC(=O)N1C(=O)[C@@]2(c3cc(C#CCCO)ccc31)[C@H](C(N)=O)[C@H]1C(=O)O[C@H](c3ccccc3)[C@H](c3ccccc3)N1[C@@H]2c1ccc(O)cc1`, the composite z-score is -0.15. `C=C(CCCC)/C(=C/C[C@@H](OC(=O)c1ccncc1)c1ccc(OCCO)cc1)c1cc(C(=O)OC)ccc1OC` showed a composite z-score of 0.641.

With `C=CCN1C(=O)[C@]2(O[C@H](CCn3cc([C@H](O)c4ccccc4)nn3)[C@@H]([Si](C)(C)c3ccc(OC)cc3)[C@@H]2C)c2ccccc21`, the composite z-score is -0.696.

`[N-]=[N+]=NCc1ccccc1[C@@H]1OC(c2ccc(OCCCO)cc2)=N[C@]1(Cc1ccccc1)C(=O)NCC(O)CO` (stereo partly drawn) displayed a composite z-score of 0.973.

The compound `COc1cc2c(cc1OC)CN(C(=O)[C@H]1[C@@H]3C(=O)O[C@@H](c4ccccc4)[C@@H](c4ccccc4)N3[C@@H](c3ccc(O)cc3)[C@]13C(=O)Nc1ccc(C#CCCO)cc13)CC2` came in with a composite z-score of 1.12. Compound `C=CCNC(=O)[C@@H]1[C@H]2C(=O)O[C@H](c3ccccc3)[C@H](c3ccccc3)N2[C@H](c2ccccc2OCCO)[C@@]12C(=O)N(C(=O)OCCOC)c1ccccc12` came in with a composite z-score of 1.39.
